This is part of a sample that, as a whole, favours compounds with a hit. Of some 79,000 tested, about 15% had one in any assay. Values without a mark were called inactive. Activity calls are given as the source filed them. Rule as the data show it: active = growth inhibition above about 70%; inactive = the rest.

Consider 20 molecules from PubChem BioAssay (NCI).

The nature of assay [1]: NCI Yeast Anticancer Drug Screen. Data for the rad50 strain (AID 155).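 Also: 0% = growth of vehicle-only cultures of the same strain.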 To be noted: S. cerevisiae rad50 strain growth inhibition; at 50.0 µM; stronger effect = higher value. Put shortly: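 Vehicle-treated cultures provide the reference for the growth inhibition reported for compound-exposed, repair-deficient yeast.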
The nature of assay [2]: NCI Yeast Anticancer Drug Screen. Data for the mec2-1 strain (AID 157). The settings on record: S. cerevisiae mec2-1 strain, at 50.0 µM, stronger effect = higher value. A digest of the protocol:
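Strain: mec2-1 (DNA repair/cell cycle alteration). Compound exposure, then growth measured; inhibition expressed relative to vehicle.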

Assay [3] can be described thus: NCI Yeast Anticancer Drug Screen. Data for the sgs1 mgt1 strain (AID 161).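 Also: 0% = growth of cultures given vehicle only.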 To be noted: S. cerevisiae sgs1 mgt1 strain, at 50.0 µM, stronger effect = higher value. A digest of the protocol: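 Test agents were incubated with a DNA-repair-mutant yeast strain. Growth was then read and compared against vehicle-treated controls.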
Assay [4] can be described thus: NCI Yeast Anticancer Drug Screen. Data for the cln2 rad14 strain (AID 165).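 Also: 0% = growth equal to vehicle treated cultures.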 To be noted: S. cerevisiae cln2 rad14 strain, at 50.0 µM, stronger effect = higher value. A digest of the protocol: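 Compounds are applied to the cln2 rad14 yeast strain, and growth is then compared with that of vehicle-treated cultures to give inhibition.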
Assay [5] in a line: NCI Yeast Anticancer Drug Screen. Data for the bub3 strain (AID 167). To be noted: S. cerevisiae bub3 mutant strain, at 50.0 µM, stronger effect = higher value. Put shortly: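 Mutant yeast screening strain plus compound; vehicle-treated cultures serve as the 0% inhibition reference.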
The nature of assay [6]: NCI Yeast Anticancer Drug Screen. Data for the mlh1 rad18 strain (AID 175). The settings on record: S. cerevisiae mlh1 rad18 strain growth inhibition; at 50.0 µM; stronger effect = higher value. A digest of the protocol: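 Read-out is yeast growth inhibition, calculated against vehicle-only controls. The compound was applied to a strain engineered with DNA damage repair alterations.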

For `CCOC(=O)CCCCC(N)=O`, the growth inhibition in assay [1] was -4.3%; in assay [2], -7.6%; in assay [3], -15.7%; in assay [4], 1.15%; in assay [5] it was 11.4%; in assay [6] it was 2.7%.

On to `COc1ccc(-c2c(-c3ccccc3)c(-c3ccccc3)nn2-c2ccccc2)cc1`, for which the growth inhibition in assay [1] was 45.2%; in assay [2], 4.85%; in assay [3] it was 34.8%; in assay [4], 22.4%; in assay [5] it was 2.5%; in assay [6], 20.9%.

For `COc1nc(NC2OCC(OC(C)=O)C(OC(C)=O)C2OC(C)=O)c(-c2csc(N)n2)c(=O)n1C` (stereo not given), the growth inhibition is -1.9% in assay [1]; -21.9% in assay [2]; -14.6% in assay [3]; 13.6% in assay [4]; -2.3% in assay [5]; 6.85% in assay [6].

Turning to `CCOC(=O)CN1C(=O)CCC1=O`, the growth inhibition in assay [1] is -6.6%; in assay [2], 2.55%; in assay [3], -1.2%; in assay [4], -3.5%; in assay [5], 1.45%; in assay [6] it was -5.95%.

Consider `CC(C)(C)NC(=S)N/N=C/c1ccccn1`, for which the growth inhibition is 77.2% (active) in assay [1]; 85.2% (active) in assay [2]; 90.5% (active) in assay [3]; 88.3% (active) in assay [4]; 89.7% (active) in assay [5]; 89.7% (active) in assay [6].

With `COCC/C=C\CN(C(C)C)C(C)C`, the growth inhibition in assay [1] is -9.5%; in assay [2], -13.3%; in assay [3], -0.4%; in assay [4] it was 5.45%; in assay [5] it was 3.5%; in assay [6] it was 1.05%.

Consider `O=C1OC2c3ccccc3C3CC(=O)C2C13` (stereo not given), for which the growth inhibition in assay [1] is 10.2%; in assay [2], -5.7%; in assay [3], 9.35%; in assay [4], 6.25%; in assay [5], 1.25%; in assay [6], 7.65%.

Consider `O=C(/C=C/c1ccc(O)cc1)OCC1OC(Oc2cc(O)c3c(c2)OC(c2ccc(O)cc2)CC3=O)C(O)C(O)C1O` (stereo not given), for which the growth inhibition in assay [1] is 9.35%; in assay [2], -7.45%; in assay [3], 9.6%; in assay [4], -16.1%; in assay [5] it was 14.3%; in assay [6], 5.1%.

Turning to `CCN(CC)CCOC(=O)COc1ccc(Cc2ccccc2)cc1`, the growth inhibition was 14.7% in assay [1]; 3.55% in assay [2]; 14.3% in assay [3]; 15.6% in assay [4]; -9.4% in assay [5]; 11.3% in assay [6].

`Cc1ccc2c(c1)C1(OC(=O)c3ccccc31)c1ccc(F)cc1O2` (stereo not given): the growth inhibition in assay [1] is 55%; in assay [2], 12.8%; in assay [3], 36.9%; in assay [4], 36.8%; in assay [5], 22.7%; in assay [6], 18.1%.

Turning to `CC(C)Cc1ncnc2n[nH]nc12`, the growth inhibition in assay [1] is 1.65%; in assay [2], 8.5%; in assay [3], 35.5%; in assay [4], 35.4%; in assay [5], 20.4%; in assay [6], 17.8%.

In the case of `OC1CNC(=S)NC1`, the growth inhibition in assay [1] is -8.85%; in assay [2], -10.2%; in assay [3], -12.6%; in assay [4], -22.2%; in assay [5] it was -5.2%; in assay [6] it was 12.9%.

Consider `COc1ccc(C(O)C2CCCN(C)S2(=O)=O)cc1` (stereo not given), for which the growth inhibition in assay [1] is 13.4%; in assay [2], 21.9%; in assay [3] it was 2.75%; in assay [4] it was 15.5%; in assay [5], 30.6%; in assay [6], 15.6%.

As for `CC(c1ccccc1)C(O)S(=O)(=O)O` (stereo not given), the growth inhibition in assay [1] is 6.95%; in assay [2] it was 3.7%; in assay [3], 7.35%; in assay [4] it was -5.05%; in assay [5], 17.3%; in assay [6] it was -0.35%.

Regarding `CC(C)NCC(O)COc1cccc2ccccc12` (stereo not given), the growth inhibition was 19.4% in assay [1]; -32.2% in assay [2]; 31.1% in assay [3]; 20.6% in assay [4]; 14.9% in assay [5]; 11.1% in assay [6].

For the molecule `O=C(Nc1cc(Cl)ccc1Cl)C(=O)C(c1cnc2ccccc2n1)[N+](=O)[O-]` (stereo not given), the growth inhibition is 12.7% in assay [1]; 6.3% in assay [2]; -23.8% in assay [3]; 36.1% in assay [4]; 34.1% in assay [5]; 13.3% in assay [6].

Turning to `Cc1cc[n+](C2=C([O-])C3=C(C(=O)C2=O)C2c4ccccc4C3c3ccccc32)c(C)c1`, the growth inhibition is 98.5% (active) in assay [1]; 98.7% (active) in assay [2]; 98.8% (active) in assay [3]; 98.3% (active) in assay [4]; 90.2% (active) in assay [5]; 97.5% (active) in assay [6].

`NC(=O)N/N=C1\CCCCC12CCCCC2`: the growth inhibition is 4.3% in assay [1]; 6.25% in assay [2]; -4.9% in assay [3]; -16.1% in assay [4]; 2.2% in assay [5]; -11.4% in assay [6].

In the case of `O=C1C=CC(=O)N1C(c1ccccc1)(c1ccccc1)c1ccccc1`, the growth inhibition in assay [1] is 99% (active); in assay [2], 99.7% (active); in assay [3] it was 99.5% (active); in assay [4], 99% (active); in assay [5] it was 99.5% (active); in assay [6], 99.5% (active).

On to `COc1ccccc1N/C(=C\C(=O)C(=O)NC12CC3CC(CC(C3)C1)C2)c1ccccc1`, for which the growth inhibition was 11.4% in assay [1]; 2.55% in assay [2]; 8.65% in assay [3]; 2.25% in assay [4]; 3.75% in assay [5]; 14.2% in assay [6].
